The structures appear in SMILES notation. About 8,600 (12%) of roughly 69,000 compounds showed an effect of 50% or more. The full list was thinned out, with strong results kept by preference.

In the assay the test system is Plasmodium berghei. Put plainly: Screen against P. berghei liver stage (PbLuc), transformed with Luciferase, at 10uM. In kind it is functional, HepG2. To be noted: tested at 10 uM.
As to `Cc1cc(Nc2ccc(F)cn2)cc(C2CCN(Cc3ncc[nH]3)C2)n1` (configuration not stated), the INHIBITION turned out to be 42.6%.
`CCc1nnc(NCc2cccc(OC)c2OC)o1`: the INHIBITION was 50.2%.
With `CC(Cn1ccnc1)NC(=O)N1CCN(Cc2cccnc2)CC1` (configuration not stated) the figure was 31.8%; with `CNC(=O)c1cnc(C=Cc2cc(OC)c3c(c2)OCCO3)s1`, 41.4%.
In the case of `CC(C)C(=O)N1CCCc2c(cnn2-c2ccccc2)C1`, the INHIBITION is listed as 9.05%.
On to `Cn1cccc1C(=O)N1CCC2(CCCN2S(C)(=O)=O)CC1`, for which the INHIBITION is listed as 28.2%.
`Cc1cc(CN2CCC(CNS(=O)(=O)c3ccccc3F)CC2)c(C)o1`: the INHIBITION is 14.4%.
With `O=C(CCn1cc(Cl)cn1)N1CCC2(CC1)OCCCC2O` (configuration not stated) the figure was 2.79%; with `Cc1nc(N)cc(N2CCCC(COc3cccc(F)c3)C2)n1` (configuration not stated), 73.8%.
Regarding `Cn1cncc1CN1C[C@@H]2OCCN(c3ncccn3)[C@@H]2C1`, the INHIBITION is 63.7%.
With `Cc1csc(C2CCCCN2C(=O)CN(C)C(C)C)n1` (configuration not stated) the figure was -19.9%.
Take `Cc1nc(N2CCOCC2)nc2c1CCN(Cc1nccn1C)CC2`: the INHIBITION is 38.5%.
For `Cc1ncsc1C(=O)Nc1ccccn1`, the INHIBITION came to 25.2%.
With `Cc1cncc(C2CCN(C(=O)CCc3ccnn3C)CC2)n1` the figure was 6.32%; with `O=c1cccnn1CC1CN(c2ncc(F)cn2)Cc2nccn2C1` (configuration not stated), -3.33%; with `Cn1cc(CN2C[C@H]3CCC[C@@H](CNc4ncccn4)[C@H]3C2)cn1`, 31.2%.
On to `O=C(N[C@@H]1CN(Cc2ccoc2)C[C@@H]2CCCO[C@@H]21)C1CCC1`, for which the INHIBITION came out at 72%.
On to `CNC(=O)c1sc2ccccc2c1CC1CCCN1Cc1cnc(C)s1` (configuration not stated), for which the INHIBITION came out at 24.69%.
As for `O[C@@H]1Cc2ccccc2[C@@H]1Nc1ncccc1F`, the INHIBITION is given as 18%.
As for `O=C(N1CCCO1)[C@@]12CCO[C@@H]1CCN(Cc1cccs1)C2`, the INHIBITION is 40.1%.
Turning to `CC(C)(C(=O)N1CCC(C(N)=O)C1)c1ccccc1F` (configuration not stated), the INHIBITION worked out at 52.9%.
`O=C1Nc2ccccc2CC12CCCN2Cc1cccnc1` (configuration not stated): the INHIBITION is on record as -2.28%.
With `Cc1nc2c(c(=O)n1C)CCN(C(=O)CCc1ccccc1O)CC2`, the INHIBITION turned out to be 14.3%.
As to `Cc1nn(CCO)cc1CN1CCCN(C2CCCC2)CC1`, the INHIBITION turned out to be 12.8%.
Turning to `CN(C)Cc1cn2c(n1)CN(C(=O)Cc1ccsc1)CC2`, the INHIBITION is -15.6%.
With `Cc1noc(C)c1-c1cncc(C2CCCN2Cc2c[nH]cn2)n1` (configuration not stated), the INHIBITION came out at 32.8%.
`O=C(Cc1ccc2c(c1)CCC2)N1CCN(c2cnccn2)CC1`: the INHIBITION came out at -46.4%.
In the case of `CC/C=C(/C)C(=O)NS(=O)(=O)c1ccc(C#N)cc1C(F)(F)F`, the INHIBITION turned out to be -7.53%.
Regarding `Cc1cc(Cc2ccccc2)cc(C2CCCNC2)n1` (configuration not stated), the INHIBITION turned out to be 28.5%.
With `O=C(c1ccc[nH]1)N1CCc2nnc(Cn3cccn3)n2CC1` the figure was 43.4%; with `O=C(CSc1nnc(N2CCOCC2)s1)NCc1cccs1`, -21.5%.
`CN(C1CCCC1)C(C)(C)C(=O)NCCS(C)(=O)=O`: the INHIBITION came out at 42.4%.
For the molecule `COC(=O)c1ccoc1COC(=O)CCc1ccc(OC)c(OC)c1`, the INHIBITION came out at -1.58%.
Turning to `COc1cccc(OC)c1-c1ccnc2cc(CC(=O)NC(C)C)nn12`, the INHIBITION was found to be 54.5%.
For `Cc1ncsc1CN1C[C@H](C(=O)NCC2CC2)[C@@H]2CCO[C@@H]2C1`, the INHIBITION is given as 24.9%.
Regarding `CCOCC(=O)NS(=O)(=O)c1ccc(F)cc1C(F)(F)F`, the INHIBITION is listed as 0.0944%.
With `CC(=O)N[C@@H]1CN(C2CCN(c3cccc(C)c3C)CC2)C[C@H]1C(C)C` the figure was 66.1%.
Take `CN(Cc1cc2n(n1)CCNC2)Cc1noc(C2CCC2)n1`: the INHIBITION came to 51%.
Turning to `Cc1noc(NC(=O)c2ccc(C#N)cc2)n1`, the INHIBITION was found to be -0.96%.
With `COc1ccc(C2(NC(=O)C3CC(=O)N(C)C3)CCCC2)cc1` (configuration not stated) the figure was 26%; with `Cc1nccn1CCC1CCN(C(C)C)CC1`, 38.8%; with `O=C1CC(c2ccc(C(=O)O)cc2)c2cnn(Cc3ccco3)c2N1` (configuration not stated), -8.04%.
For `Cc1cccc(C(=O)N2CCCC(Cc3cncc4ccccc34)C2)n1` (configuration not stated), the INHIBITION is -22.6%.
In the case of `CN(C)c1ccc(NC(=O)C2CN(Cc3ccccc3)CCO2)cn1` (configuration not stated), the INHIBITION is 52.6%.
With `Cn1ncc2c1C(COCC1CC1)CN(C(=O)c1cscn1)C2` (configuration not stated) the figure was 34.6%; with `COCCN(CCOC)Cc1nc2c(cnn2C)c(=O)[nH]1`, 27.8%.
With `CCC(CC)C(=O)NCC1(NC(C)c2ccccc2)CCOCC1` (configuration not stated), the INHIBITION worked out at 59.3%.
On to `CNC(=O)CN(C)C(=O)c1ccc(-c2nc(C)cs2)cc1`, for which the INHIBITION is listed as 40.7%.
In the case of `Cc1cc(C)c(C(=O)N2CCOCC2c2c(C)nn(C)c2C)o1` (configuration not stated), the INHIBITION is -79.1%.
Regarding `Cc1cs/c(=N\C(=O)Cn2nc(N3CCSCC3)ccc2=O)[nH]1`, the INHIBITION was 10.1%.
Take `Cc1cc(C2CCCN(C(=O)COc3cc(C)on3)C2)n[nH]1` (configuration not stated): the INHIBITION is listed as -23.8%.
In the case of `CN(C)c1ccc(NC(=O)NCc2cccnc2N(C)C)cn1`, the INHIBITION was 17.5%.
With `O=C(Cc1ccc(F)cc1)N1CCn2cc(Cn3cncn3)nc2C1`, the INHIBITION is on record as -13.2%.
For `COCc1cc(N2CCN(C3CCCCC3)CC2)n2nccc2n1`, the INHIBITION is -9.29%.
For the molecule `COc1cccc(CN2CCCCCC2c2cccc(C)c2)c1O` (configuration not stated), the INHIBITION turned out to be 56.1%.
With `Cc1cc2nc(C(C)C)cc(N3CCC(Oc4ncccn4)CC3)n2n1` the figure was -17.1%.
With `COCCNc1cc(C(=O)N2CCOCC2)nc(C)n1` the figure was 8.24%.
Regarding `CNC(=O)c1cccnc1Oc1ccccc1`, the INHIBITION came to 9.89%.
Turning to `CC1CCN(CCCNS(=O)(=O)Cc2ccccc2F)CC1`, the INHIBITION was 26.9%.
With `CN(C)S(=O)(=O)N1CCC(c2cccc(Cc3ccccc3Cl)n2)CC1` the figure was 96%; with `Cn1cnc(S(=O)(=O)N2CC3(CCN(Cc4ccncc4)C3)C2)c1`, 21.3%; with `O=C(O)CCCC(=O)NCC1(O)CCN(c2ccnc3cccnc23)C1` (configuration not stated), 17.25%.
With `Cn1nc(C2CCN(C(=O)c3cnccn3)C2)cc1CCO` (configuration not stated) the figure was 45.2%.
Regarding `Cc1cc(C(=O)N2CC(O)CO2)c2ccc(C)c(C)c2n1` (configuration not stated), the INHIBITION is on record as 15%.
Turning to `CCc1nncn1CCNC(=O)N1CCCC(Cc2nccn2C)C1` (configuration not stated), the INHIBITION turned out to be 17.6%.
Consider `CN(C)CCN1CCN(C)c2nc(-c3ccccc3)ncc2C1=O`, for which the INHIBITION was determined as 59%.
For the molecule `CC(C)NC(=O)N1CCC(c2nnc3n2CCNC3)CC1`, the INHIBITION was 59.8%.
With `Cn1ccnc1CN1CCC2(CC1)CN(c1ccccc1)C(=O)CO2`, the INHIBITION is -4.88%.
Take `CC(C)(C)CC(=O)NCCn1ccc(-c2ccncc2)n1`: the INHIBITION amounted to -4.99%.
With `O=C(Nc1cccc(F)c1)C1CCCN1c1nccs1` (configuration not stated) the figure was 7.75%; with `CNC(=O)c1cnc(/C=C/c2cc(OC)cc(OC)c2)s1`, -76.5%.
In the case of `Cc1nccn1-c1cc(CNC(=O)NCC2CCCO2)ccn1` (configuration not stated), the INHIBITION was -2.33%.
With `COCCN1CCC(CN(C)c2nc3c(s2)c(C)nn3C)C1` (configuration not stated), the INHIBITION is listed as 48.5%.
With `Cc1ccsc1-c1nccn1CCN1CCCOC1=O`, the INHIBITION is 20.8%.
With `Cn1ncc2c1NC(=O)CC2c1ccc(Cl)cc1Cl` (configuration not stated) the figure was 34%; with `COCC(=O)Nc1ccccc1Sc1c(C)n[nH]c1C`, 60%.
As to `Cc1ncc(CN(C)c2nc3c(cnn3C(C)(C)C)c(=O)[nH]2)s1`, the INHIBITION is 30.8%.
As to `CSc1ccc(C(=O)N2C[C@@H]3CC[C@H]2CN(Cc2cccnc2)C3)cc1`, the INHIBITION is on record as -5.19%.
With `N#Cc1csc(CNCCOc2ccc(Cl)cn2)c1` the figure was 4.35%; with `Cc1cnc(CN2CCCC(c3cc(C)[nH]n3)C2)cn1` (configuration not stated), 35.9%.
In the case of `COCC1CN(Cc2ccccn2)Cc2nn(C)cc21` (configuration not stated), the INHIBITION is listed as 60.2%.
With `CN(Cc1nnc(C2CC2)n1C)S(=O)(=O)c1ccc(F)c(C#N)c1`, the INHIBITION is recorded as -6.46%.
Consider `Cc1cnc(N2C[C@H]3CN(Cc4csc(C)n4)C(=O)[C@H]3C2)nc1`, for which the INHIBITION is recorded as 31.4%.
Regarding `O=C(CC1CC1)N1CCC2(CC1)CN(c1ccsc1)C(=O)CO2`, the INHIBITION is listed as 38.1%.
Turning to `CCc1nncn1CCNC(=O)N1CCN(Cc2ccccc2)CC1`, the INHIBITION is on record as 35.3%.
For `CCC(NC1Cc2ccccc2C1)c1ccc(S(C)(=O)=O)cc1` (configuration not stated), the INHIBITION is on record as 29.4%.
With `O=C(O)c1nnn(-c2ccccc2)c1-c1ccncc1` the figure was 54%; with `CNC(=O)C1(CCCc2ccncc2)CCCCN1` (configuration not stated), -4.51%.
With `COCCOC1CCN(C(C(=O)O)c2ccc(F)c(Cl)c2)CC1` (configuration not stated) the figure was 23.9%.
Turning to `c1ccc(OCCNc2ncnc3sc4c(c23)CCNC4)cc1`, the INHIBITION is recorded as 92.1%.
In the case of `CCOCC(=O)NCC(Cc1cccc(F)c1)n1cccc1` (configuration not stated), the INHIBITION is given as 47.2%.
As to `COCCN1CCO[C@@H]2CN(C(=O)NCc3ccccc3)CC[C@@H]2C1`, the INHIBITION is reported as 7.24%.
With `CC1CN(CCc2ccccn2)CCN1c1ccc2nncn2n1` (configuration not stated) the figure was 15.6%; with `CCc1nnc(C(C)N2CCN(CCC(=O)NC3CC3)CC2)o1` (configuration not stated), 33.1%; with `CN(CCOc1ccc(Br)cc1)Cc1cscn1`, -62.6%.
With `CC(C)c1noc(C(C)N2CCN(Cc3cccc(C#N)c3)CC2)n1` (configuration not stated) the figure was -8.11%; with `CCNC(=O)C1CCN(Cc2ccc(C(=O)Nc3nnc(C)s3)cc2)C1` (configuration not stated), 57.35%; with `COCCCOc1ccc(C(=O)N(C)Cc2cccc(O)c2)cn1`, 38%.
With `CCN1CC(C(=O)N2CCN(c3nsc4ccccc34)CC2)CCC1=O` (configuration not stated) the figure was 33.9%; with `O=C(C1CC1)N1CCc2c(ncnc2NCCc2nc3c(s2)CCC3)C1`, 52.2%; with `O=C(NCc1ccc(Cl)s1)c1ccc(N2CCOC2=O)cc1`, 72.2%.
As to `Cc1nnc(CN(C)Cc2ccc(C(=O)Nc3sccc3C#N)cc2)o1`, the INHIBITION is reported as 15.9%.
With `O=C(c1ccc(Cn2cnnn2)cc1)N1CC[C@H](CO)[C@H](O)C1` the figure was 22.5%; with `Cc1ccc(S(=O)(=O)N2CCOCC2C#N)c(F)c1` (configuration not stated), -26.1%; with `CC(=O)N1CC(=O)N(c2cnn(C)c2)CC12CCN(Cc1ccsc1)C2` (configuration not stated), 23.5%.
With `NCC1Cc2cc(-c3nccc(N4CCC(O)CC4)n3)cc(Cl)c2O1` (configuration not stated) the figure was 43.9%; with `CN(C)C(C(=O)NCc1cc(C(C)(C)C)n[nH]1)c1ccc(F)cc1` (configuration not stated), 50.2%.
Regarding `CCC(C)C(=O)Nc1ccc2oc(=O)n(CCN(C)C)c2c1` (configuration not stated), the INHIBITION turned out to be 56%.
In the case of `CCNC(=O)C1CN(Cc2c(-c3cc(C)on3)nn(C)c2Cl)CCO1` (configuration not stated), the INHIBITION is recorded as 43%.
With `O=C(O)C1CCCN1c1nc(-c2ccc(Cl)c(Cl)c2)cc(C(F)(F)F)n1` (configuration not stated), the INHIBITION worked out at 80.5%.
With `Cc1cc(CN2CCN(C(=O)CCc3cccs3)CC2)on1` the figure was -9.08%; with `O=C(c1ccno1)N1CCOC[C@H](Oc2ccc(C(F)(F)F)cc2)C1`, 50.2%.

The values are drawn from ChEMBL document CHEMBL4513216, “Probing the Open Global Health Chemical Diversity Library for Multistage-Active Starting Points for Next-Generation Antimalarials” (ACS Infect Dis, 2020).
